In PubChem BioAssay AID1159580 (chemical genetic matrix, 2015):
The whole screen tested about 5,500 compounds, of which about 2,000 (36%) were called active. About 18% were inconclusive and are not listed. No stated cut-off is given here; in the data, active means normalized growth mostly below about 0.91 (no sharp cut-off); inconclusive means no clear call, values can overlap the other calls; inactive means mostly above about 0.92. This is one part of the list.

Test: chemical genetic growth profiling, strain panel (AID 1159580);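 further: tested at 20 µM; growth read once vehicle control cultures reached saturation at 30 °C; 1 = growth at the plate median or of vehicle wells; lower values mean less growth of the strain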
Settings: growth OD

Measured: normalized growth

COc1nc(NC(C)C)nc(NC(C)C)n1
inactive: S. cerevisiae deletion strains, locus YJR075W, strain HOC1, hits give low values 1 | S. cerevisiae deletion strains, locus YKL009W, strain mrt4, hits give low values 1.02 | S. cerevisiae deletion strains, locus YKL068W, hits give low values 1.01 | S. cerevisiae deletion strains, locus YKL085W, strain MDH1 (second series), hits give low values 1.01 | S. cerevisiae deletion strains, locus YKL085W, strain MDH1, hits give low values 1.01 | S. cerevisiae deletion strains, locus YKL160W, strain elf1, hits give low values 1.02 | S. cerevisiae deletion strains, locus YKL190W, strain CNB1, hits give low values 1.02 | S. cerevisiae deletion strains, locus YKR001C, strain vps1, hits give low values 1.02 | S. cerevisiae deletion strains, locus YKR026C, strain gcn3, hits give low values 1.02 | S. cerevisiae deletion strains, locus YKR091W, strain srl3, hits give low values 1.02 | S. cerevisiae deletion strains, locus YLL001W, strain dnm1, hits give low values 1.02 | S. cerevisiae deletion strains, locus YLL026W, hits give low values 1.02 | S. cerevisiae deletion strains, locus YLL041C, strain sdh2, hits give low values 1.02 | S. cerevisiae deletion strains, locus YLR027C, strain aat2, hits give low values 1.03 | S. cerevisiae deletion strains, locus YLR039C, strain RIC1, hits give low values 1.02 | S. cerevisiae deletion strains, locus YLR058C, strain SHM2, hits give low values 1 | S. cerevisiae deletion strains, locus YLR102C, strain apc9, hits give low values 1.02 | S. cerevisiae deletion strains, locus YLR113W, strain HOG1, hits give low values 0.986 | S. cerevisiae deletion strains, locus YLR221C, strain rsa3, hits give low values 1.04 | S. cerevisiae deletion strains, locus YLR258W, strain gsy2, hits give low values 1.01 | S. cerevisiae deletion strains, locus YLR262C, strain YPT6 (second series), hits give low values 1.02 | S. cerevisiae deletion strains, locus YLR262C, strain YPT6, hits give low values 1.02 | S. cerevisiae deletion strains, locus YLR268W, strain sec22, hits give low values 1.01 | S. cerevisiae deletion strains, locus YLR320W, strain mms22, hits give low values 1.04 | S. cerevisiae deletion strains, locus YLR330W, strain CHS5, hits give low values 1.01 | S. cerevisiae deletion strains, locus YLR342W, strain FKS1 (second series), hits give low values 1.03 | S. cerevisiae deletion strains, locus YLR342W, strain FKS1, hits give low values 1.01 | S. cerevisiae deletion strains, locus YLR357W, strain rsc2, hits give low values 1.03 | S. cerevisiae deletion strains, locus YLR370C, strain arc18, hits give low values 1.04 | S. cerevisiae deletion strains, locus YLR371W, strain rom2, hits give low values 1.02 | S. cerevisiae deletion strains, locus YLR384C, strain iki3, hits give low values 1.03 | S. cerevisiae deletion strains, locus YLR418C, strain cdc73, hits give low values 1.01 | S. cerevisiae deletion strains, locus YML016C, strain PPZ1, hits give low values 1.01 | S. cerevisiae deletion strains, locus YML032C, strain rad52, hits give low values 1.02 | S. cerevisiae deletion strains, locus YML120C, strain ndi1, hits give low values 1.02 | S. cerevisiae deletion strains, locus YML124C, strain tub3, hits give low values 1.02 | S. cerevisiae deletion strains, locus YMR058W, strain fet3, hits give low values 1.03 | S. cerevisiae deletion strains, locus YMR078C, strain ctf18, hits give low values 1.03 | S. cerevisiae deletion strains, locus YMR125W, strain sto1, hits give low values 1.03 | S. cerevisiae deletion strains, locus YMR129W, hits give low values 1.01 | S. cerevisiae deletion strains, locus YMR205C, strain PFK2, hits give low values 1.01 | S. cerevisiae deletion strains, locus YMR223W, strain ubp8, hits give low values 1.02 | S. cerevisiae deletion strains, locus YMR231W, strain pep5, hits give low values 1.02 | S. cerevisiae deletion strains, locus YMR263W, strain SAP30, hits give low values 1.02 | S. cerevisiae deletion strains, locus YMR307W, strain GAS1, hits give low values 1.04 | S. cerevisiae deletion strains, locus YNL067W, strain RPL9B, hits give low values 1.01 | S. cerevisiae deletion strains, locus YNL071W, strain lat1, hits give low values 1.01 | S. cerevisiae deletion strains, locus YNL128W, strain TEP1, hits give low values 1 | S. cerevisiae deletion strains, locus YNL153C, strain GIM3, hits give low values 1.01 | S. cerevisiae deletion strains, locus YNL183C, strain NPR1, hits give low values 0.999 | S. cerevisiae deletion strains, locus YNL209W, strain ssb2, hits give low values 1.02 | S. cerevisiae deletion strains, locus YNL233W, strain BNI4, hits give low values 1.01 | S. cerevisiae deletion strains, locus YNL248C, strain rpa49, hits give low values 1.04 | S. cerevisiae deletion strains, locus YNL250W, strain rad50, hits give low values 1.01 | S. cerevisiae deletion strains, locus YNL271C, strain bni1, hits give low values 1.01 | S. cerevisiae deletion strains, locus YNL298W, strain CLA4, hits give low values 1.03 | S. cerevisiae deletion strains, locus YNL307C, strain MCK1, hits give low values 1.03 | S. cerevisiae deletion strains, locus YNL322C, strain KRE1 (second series), hits give low values 1.02 | S. cerevisiae deletion strains, locus YNL322C, strain KRE1, hits give low values 1 | S. cerevisiae deletion strains, locus YNR049C, strain mso1, hits give low values 1.05 | S. cerevisiae deletion strains, locus YNR052C, strain pop2, hits give low values 1.03 | S. cerevisiae deletion strains, locus YOL006C, strain TOP1, hits give low values 1.03 | S. cerevisiae deletion strains, locus YOL012C, strain htz1 1.23 | S. cerevisiae deletion strains, locus YOL147C, strain pex11, hits give low values 1.02 | S. cerevisiae deletion strains, locus YOR001W, strain rrp6, hits give low values 1.02 | S. cerevisiae deletion strains, locus YOR061W, strain CKA2, hits give low values 1 | S. cerevisiae deletion strains, locus YOR069W, strain VPS5, hits give low values 1.01 | S. cerevisiae deletion strains, locus YOR070C, strain gyp1, hits give low values 1.03 | S. cerevisiae deletion strains, locus YOR080W, strain dia2, hits give low values 1.03 | S. cerevisiae deletion strains, locus YOR083W, strain WHI5, hits give low values 1.01 | S. cerevisiae deletion strains, locus YOR106W, strain vam3, hits give low values 1.02 | S. cerevisiae deletion strains, locus YOR136W, strain idh2, hits give low values 1.02 | S. cerevisiae deletion strains, locus YOR144C, strain elg1, hits give low values 1.03 | S. cerevisiae deletion strains, locus YOR184W, strain ser1, hits give low values 1.03 | S. cerevisiae deletion strains, locus YOR231W, strain MKK1, hits give low values 1.05 | S. cerevisiae deletion strains, locus YOR265W, strain rbl2, hits give low values 1.01 | S. cerevisiae deletion strains, locus YOR270C, strain vph1, hits give low values 1.06 | S. cerevisiae deletion strains, locus YOR290C, strain snf2, hits give low values 0.997 | S. cerevisiae deletion strains, locus YOR316C, strain cot1, hits give low values 1.02 | S. cerevisiae deletion strains, locus YPL051W, strain arl3, hits give low values 1.01 | S. cerevisiae deletion strains, locus YPL055C, strain LGE1, hits give low values 1.02 | S. cerevisiae deletion strains, locus YPL078C, strain atp4, hits give low values 1.01 | S. cerevisiae deletion strains, locus YPL106C, strain sse1, hits give low values 1.01 | S. cerevisiae deletion strains, locus YPL240C, strain hsp82, hits give low values 1.01 | S. cerevisiae deletion strains, locus YPL241C, strain CIN2, hits give low values 1.02 | S. cerevisiae deletion strains, locus YPL256C, strain CLN2, hits give low values 1.08 | S. cerevisiae deletion strains, locus YPR119W, strain clb2, hits give low values 1.01 | S. cerevisiae deletion strains, locus YPR141C, strain kar3, hits give low values 1.03 | S. cerevisiae deletion strains, locus YPR163C, strain tif3, hits give low values 1.02 | S. cerevisiae deletion strains, locus YPR167C, strain met16, hits give low values 1.02 | S. cerevisiae deletion strains, strain wtn01, hits give low values 1.01 | S. cerevisiae strains, strain wild type, hits give low values 1
